Screening results as filed in PubChem BioAssay.
Rows were chosen to be rich in hits. Some 3.7% of all compounds tested hit in one or more screens of this group.
BoNT-F LC inh: blocks Botulinum neurotoxin F light chain protease; 0.22% of 360,000 active; Multiplex microsphere protease cleavage assay, flow cytometry; inhibition, % at 10 µM; in the data active = inhibition above about 35%, passing the limit was not always enough; inconclusive = no clear call, values can overlap the other calls; note: plate controls were buffer without enzyme for full effect and enzyme alone for no effect
BoNT-A LC inh2: blocks Botulinum neurotoxin A light chain protease; inhibition, % at 10 µM; 0.17% of 360,000 active; AID 588499; multiplex microsphere protease substrate cleavage, flow cytometry; note: plate controls were buffer without enzyme for full effect and enzyme alone for no effect
Anthrax LF inh2: anthrax lethal factor protease inhibition | P15917 | multiplex microsphere protease cleavage assay, LF | inhibition, % at 10 µM | 0.12% of 360,000 active; note: plate controls were buffer without enzyme for full effect and enzyme alone for no effect
MazEF act: increases E. coli MazEF RNase cleavage of RNA | 0.32% of 350,000 active | FAM/BHQ RNA-DNA oligo cleavage fluorescence, 5 h | P0AE70 | activation, % at 20 µM; in the data active = activation above about 50%
Target sequence (P0AE70 whole entry, looked up): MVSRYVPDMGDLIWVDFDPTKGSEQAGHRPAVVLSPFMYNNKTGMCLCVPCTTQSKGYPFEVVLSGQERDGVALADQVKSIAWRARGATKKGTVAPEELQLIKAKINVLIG
Bead autofluor: flagged as autofluorescent in microsphere protease counterscreen. compound autofluorescence counterscreen, microsphere flow cytometry; hits give high values. fluorescence intensity (no concentration beside the values). 3.1% of 360,000 active; in the data active = fluorescence intensity above about 16000; inconclusive = no clear call, values can overlap the other calls
Starred values were filed as active, the others as inactive; u = inconclusive; x = no result given; + = active, no number. Cut-off read from the data, not from the text of the source, unless noted: active = inhibition above about 30%; inconclusive = no clear call, values can overlap the other calls; inactive = below that.

SMILES	BoNT-F LC inh	BoNT-A LC inh2	Anthrax LF inh2	MazEF act	Bead autofluor
CCOC(=O)c1cnc(Nc2nc3ccccc3o2)nc1CSc1nnc(C)s1	5	-3	2	7	3978
Cc1cc(-n2nnc3ccccc32)nc2ccccc12	-6	-3	0	4	17243*
COc1cccc(C2=NOC(C(=O)Nc3cc(OC)c(OC)c(OC)c3)C2)c1 (centres undefined)	-3	-3	-4	-2	21270*
Cn1c(=O)cc(OCCCC(=O)Nc2ccc3c(c2)OCCO3)c2ccccc21	2	2	-2	9	21630*
CC1(C)OC(=O)N(CC(=O)Nc2ccccc2)C1(C)O (centres undefined)	4	0	-2	6	2609
Cn1c(=O)n(Cc2ccccc2)c(=O)c2c1nc1n2CCCN1CCc1ccccc1	-3	u	-5	4	23593*
CCN(C(=O)COC(=O)c1ccccc1SCC(=O)N1CCCC1)C1CCS(=O)(=O)C1 (centres undefined)	x	x	x	-6	x
NS(=O)(=O)c1cccc(NC(=O)Cn2cnc3ccccc3c2=O)c1	2	3	-4	0	20676*
CC1(C)CC(=O)c2cc(OCC(=O)N3CCCCCC3)ccc2O1	20	16	-17	-3	14619
Cc1ccc(OCC(=O)N(Cc2ccc(N(C)C)cc2)C2CCS(=O)(=O)C2)cc1 (centres undefined)	10	0	-3	18	4320
CC(=O)Nc1ccc(/C=C(\C#N)C(N)=O)cc1	35*	2	u	7	3652
CCC(C)c1ccc(NC(=O)N2CCOCC2)cc1 (centres undefined)	u	-2	2	12	3907
COC(=O)c1ccc(NC(=O)CSc2nnc(-c3ccncc3)n2N)cc1	4	u	-1	5	20637*
CC(=O)Nc1nnc(/C=C/c2cccc([N+](=O)[O-])c2)s1	63*	0	-2	8	4252
O=C(NCCCNC(=O)c1ccccn1)c1ccc(F)cc1	-10	-3	-1	5	6227
C=CCN1C(=O)C(C)NC1=S (centres undefined)	u	4	-7	7	3631
O=c1c2ccccc2[nH]c(=S)n1Cc1ccc2c(c1)OCO2	0	-1	3	-9	4052
COc1ccc(C2=Nn3c(nnc3-c3ccncc3)SC2)cc1	-3	u	u	-2	u
Cc1ccccc1NC(=O)c1ccc(CSc2ncccn2)cc1	0	0	-2	-1	16598*
O=[N+]([O-])/C=C/c1cn(Cc2ccc(Cl)cc2)c2ccccc12	12	39*	21	-67	4418
O=C(CNCc1ccccn1)Nc1cc(S(=O)(=O)N2CCCCC2)ccc1Cl	-4	-3	-1	-8	4461
CC(=O)N1C(=O)C(=C2C=C(C)OC(C)=C2)c2ccccc21	4	0	-1	+	23162*
Cc1cc2oc(=O)cc(Cn3ccnc3)c2cc1C	-4	-2	-3	8	16965*
COc1ccc(CN2CCN(C3CCSCC3)CC2CCO)c(C)c1C (centres undefined)	-2	1	2	7	3850
COc1ccccc1-c1nnc(SCC(=O)Nc2ccc(S(N)(=O)=O)cc2)n1C	-6	-3	-4	-2	21773*
SMILES	BoNT-F LC inh	BoNT-A LC inh2	Anthrax LF inh2	MazEF act	Bead autofluor
Cc1c(C(=O)N2CCC3(CC2)OCCO3)oc2ccc(S(=O)(=O)N3CCOCC3)cc12	4	2	1	3	3481
COc1ccccc1NC(=O)CSc1nncn1-c1ccccc1	u	-1	-2	8	4323
Cn1c2ccccc2c2ncn(Cc3ccco3)c(=O)c21	1	2	0	4	19514*
O=C1CCN(Cl)C(=O)N1Cl	3	-1	1	x	6154
Cc1ccc(C(=O)N2CCCC(C(F)(F)F)C2)cc1S(=O)(=O)N1CCOCC1 (centres undefined)	0	3	1	8	8295
COc1ccc(N2CCN(C(=O)c3cn(CC4CCCCC4)nn3)CC2)cc1	3	2	-1	4	4370
Cc1ccccc1Cn1c(=O)n(CCCC(=O)NCc2ccco2)c(=O)c2sccc21	2	0	-1	-9	3128
COc1ccc(C(CNC(=O)c2cccc(Br)c2)N2CCCC2)cc1 (centres undefined)	-2	-2	-4	11	28340*
COc1ccc(CNC(=O)C2CCCN(S(=O)(=O)c3ccc4c(c3)CCCN4C(C)=O)C2)cc1 (centres undefined)	3	0	-1	9	5399
CCCNC(=O)Cn1c(=O)/c(=C/c2ccc(-c3ccc([N+](=O)[O-])cc3)o2)s/c1=C\C(=O)C(C)(C)C	22	32*	33*	-9	6201
O=C(Cc1ccc(-n2c(=S)[nH]c3ccccc3c2=O)cc1)N1CCC(N2CCCCC2)CC1	-3	-2	1	16	23979*
CCC1CCCCN1C/C=C/c1ccccc1[N+](=O)[O-] (centres undefined)	8	7	2	-7	20733*
CCOCCn1c(CN2CCCC(C)C2)nc2c1c(=O)n(C)c(=O)n2C (centres undefined)	0	0	4	7	6357
CNC(=O)c1cc2cc(OC)ccc2oc1=O	6	4	0	4	21752*
CC(=O)Nc1ccc(S(=O)(=O)NCCSCc2cccc(Cl)c2)cc1	3	0	2	3	2168
Cc1ccc(S(=O)(=O)Nc2cc3c(cc2N2CCOCC2)n(C)c(=O)c(=O)n3C)cc1	-2	-1	5	1	5497
CN(C)CCOCCSc1ccc(Cl)cc1	-5	-2	-7	-2	23961*
COC(=O)c1c(C)[nH]c(C(=O)OCC(=O)c2ccc(C)s2)c1C	-1	0	4	-2	3594
COc1ccc(-n2c(CNc3ccc(C)cc3)nnc2SCC(=O)Nc2nc(-c3ccccc3)cs2)cc1	-1	u	1	-9	24302*
Cc1ccc(S(=O)(=O)NCC(=O)NC2CCCCCC2)cc1	-2	0	2	4	4330
O=c1[nH]c(=S)n(CCC2=CCCCC2)c(O)c1C=NCCCn1ccnc1	x	x	x	12	x
O=C1CC(SCc2nc3ccccc3[nH]2)C(=O)N1c1ccc(F)c(Cl)c1 (centres undefined)	-3	0	-4	5	22834*
Cc1sc2ncn(CC(=O)NCc3ccccc3)c(=O)c2c1C	-8	0	-5	-11	4005
COc1cccc(NC(=O)N(C)C[C@@H]2OCc3cnnn3CCCC(=O)N([C@H](C)CO)C[C@@H]2C)c1	-11	-1	-2	8	3462
Cc1cccc(C)c1NC(=O)CN(C)C(=O)CN1C(=O)NC(C)(C)C1=O	-8	0	-2	2	3973
C[C@H](O)[C@@H]1CN2CCc3c([nH]c4ccccc34)[C@@H]2C[C@@H]1N(C)C(=O)c1ccco1	7	3	-7	x	6588
